# Assay outcomes: PubChem, National Center for Advancing Translational Sciences (NCATS)
# KB-V1 MDR tox = qHTS assay for MDR1-selective chemotherapeutics: Primary screen using the drug-selected MDR subline cells KB-V1; 400,000 compounds, 3.4% hits; KB-V1 MDR cells viability, CellTiter-Glo, 72 h; Potency, µM (highest dose often 46.1 µM), usual class: cytotoxic; AID 1347076, 2019; note: % is set by controls: 0 for no effect and ±100 for the full control effect; nearly all actives have a fitted effect of over 60% in size
#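 Compound-treated KB-V1 multidrug-resistant cells, 72 h, 37 degrees C; viability by CellTiter-Glo. Fitted qHTS curves give the values.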
# SW480 rereplic = A quantitative high throughput screen for small molecules that induce DNA re-replication in SW480 colon adenocarcinoma cells; SW480 DNA re-replication, Hoechst DNA content imaging, 48 h; Potency, µM (titrated, usually from 46.1 µM), for inactives: at the highest dose re-replication activation, hits mostly activators; 340,000 compounds, 1.8% hits; note: % of control where 0% means no effect; nearly all actives have a fitted effect of over 55% in size
#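 250 cells/well; 23 nL cpd via pin tool; 48 hr, 37 C, 5% CO2; Hoechst 40 min; imager read of total nuclear intensity, ex 405/em 500-530 nm.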
# RORg inh = qHTS for inhibitors of ROR gamma transcriptional activity; Drosophila S2 Gal4-RORgamma UAS-luciferase reporter, 20 h; Potency, µM (top dose mostly 53.6 µM), inactives show at the highest dose activity change, negative = inhibition, most hits filed as inhibitors; 310,000 compounds, 5.4% hits; note: % is set by controls: 0 for no effect and ±100 for the full control effect; nearly all actives have a fitted effect of over 60% in size
# Target sequence (P51450 whole entry, looked up, the tested form may be a part): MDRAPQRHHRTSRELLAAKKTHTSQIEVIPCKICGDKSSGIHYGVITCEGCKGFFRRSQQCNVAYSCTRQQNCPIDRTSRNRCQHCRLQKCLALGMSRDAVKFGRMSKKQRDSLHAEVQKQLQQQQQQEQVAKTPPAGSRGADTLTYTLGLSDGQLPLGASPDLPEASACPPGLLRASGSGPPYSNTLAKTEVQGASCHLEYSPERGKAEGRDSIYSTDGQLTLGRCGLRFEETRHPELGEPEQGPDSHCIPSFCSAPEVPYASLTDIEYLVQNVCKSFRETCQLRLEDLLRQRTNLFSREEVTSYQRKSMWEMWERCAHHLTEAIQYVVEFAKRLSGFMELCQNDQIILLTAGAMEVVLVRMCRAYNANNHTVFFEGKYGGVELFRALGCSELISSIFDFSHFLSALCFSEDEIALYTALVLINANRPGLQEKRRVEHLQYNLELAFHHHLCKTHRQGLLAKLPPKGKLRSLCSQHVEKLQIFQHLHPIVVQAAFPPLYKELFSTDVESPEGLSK
#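 In this cell-based reporter format, copper sulfate (700 uM final) drives Gal4–ROR gamma fusion expression from a metallothionein promoter in Drosophila Schneider cells; compounds preincubated 1 hr, reporter read after 20 hr at ambient temperature.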
# KB-3-1 tox = qHTS assay for MDR1-selective chemotherapeutics: Primary screen using the parental adenocarcinoma cell KB-3-1; KB-3-1 viability, CellTiter-Glo ATP luminescence, 72 h; 400,000 compounds, 1.4% hits; Potency, µM (series often up to 46.1 µM), actives largely listed as cytotoxic; AID 1347075, 2019; note: % is set by controls: 0 for no effect and ±100 for the full control effect; nearly all actives have a fitted effect of over 60% in size
#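 Using CellTiter-Glo luminescence, growth of non-resistant KB-3-1 adenocarcinoma cells is assessed 72 h after pin-tool compound addition at 37 °C. Normalized responses across the concentration series yield fitted curves.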
# MCF10A rerep = A quantitative high throughput screen for small molecules that induce DNA re-replication in MCF 10a normal breast cells; MCF 10A DNA re-replication, Hoechst nuclear intensity, 48 h; Potency, µM (titrated, usually from 46.1 µM), for the others: at the highest dose activity, positive = re-replication, actives largely listed as activators; 350,000 compounds, 2.9% hits; note: % of control where 0% means no effect; nearly all actives have a fitted effect of over 50% in size
# Gal4-VP16 FLuc = VP16 counterscreen qHTS for inhibitors of ROR gamma transcriptional activity | Potency, µM (series often up to 53.6 µM), inactives show top-dose activity, negative = inhibition, hits mostly inhibitors | 310,000 compounds, 3.5% hits | Drosophila S2 Gal4-VP16 UAS-luciferase, luminescence, 20 h;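 note: Gal4-VP16 expression switched on by copper sulfate through the metallothionein promoter; % is set by controls: 0 for no effect and ±100 for the full control effect; nearly all actives have a fitted effect of over 50% in size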
# Numbers without * were called inactive; i = inactive; u = inconclusive; x = no result given; ! = not active in a repeat; [ ] = remark or other dose. In the library only some 10% were active in any assay of this set; here they are far more common. Calls come from the whole dose curve; as a rule, active = well fitted curve in the direction sought with a large enough effect; inconclusive = small, poorly fitted or top-dose-only effect, or another doubt; inactive = no such curve, though single readings can be large; an effect the other way counts as inactive or inconclusive. Potency is the fitted concentration of half-maximal effect.
SMILES,KB-V1 MDR tox,SW480 rereplic,RORg inh,KB-3-1 tox,MCF10A rerep,Gal4-VP16 FLuc
Nc1c(C(=O)NCc2ccco2)c2nc3ccccc3nc2n1CCN1CCCCC1,i,-2.4%,u,i,-3.8%,-25.0%
COC(=O)CSc1cc([N+](=O)[O-])cc2c1c(C1OCCO1)nn2-c1ccccc1,i,-1.5%,-37.4%,i,u,-11.0%
CCCCCCCCCCCCCC(=O)OC1C(C)[C@@]2(O)C(C=C(CO)C[C@]3(O)C(=O)C(C)=C[C@H]23)[C@@H]2C(C)(C)[C@]12OC(C)=O (stereo partly drawn),x,x,-15.1%,x,x,-6.2%
CN1C(=O)C(=Cc2ccc(OCCN(C)c3ccccn3)cc2)C(=O)N(C)C1=O,u,-23.2%,15.3%,i,0.411µM*,10.9%
CCS(=O)CCSP(=O)(OC)OC (stereo not drawn),x,x,-2.4%,x,x,-7.5%
O=C(CCCN1CCC2(CC1)C(=O)N(Cc1cccc(F)c1)CN2c1ccccc1)c1ccc(F)cc1,x,x,-32.7%,x,x,u
COC(=O)C1=C(c2ccccc2OCc2ccccc2)C[C@@H]2CC[C@H]1N2C(=O)NCc1ccc(F)cc1,18.4µM*,u,x,20.6µM*,25.2%,x
O/N=C/c1c[nH]c2ccccc12,i,3.1%,14.9%,i,-0.4%,-4.6%
Cn1c(O)c(C2=NN(C(=O)CCl)C(c3ccccc3)C2)c(=O)n(C)c1=O (stereo not drawn),i,-8.6%,u,i,3.8%,17.8µM*
Cc1cccc(-c2nc3ccc(C(=O)N4CCC5(CC4)OCCO5)cc3nc2-c2cccc(C)c2)c1,i,u,36.1%,u,u,-8.0%
CC1CC(C)(O)CC(C(O)CC2CC(=O)NC(=O)C2)C1=O (stereo not drawn),6.51µM*,u,x,0.92µM*,u,x
COC(=O)C1=C(c2ccc3ccccc3c2)C[C@@H]2CC[C@H]1N2C(=O)N1CCOCC1,i,0.4%,x,i,u,x
COc1ccc(C(O)P(=O)(OC(C)C)OC(C)C)cc1 (stereo not drawn),i,-21.1%,3.6%,i,-0.6%,-2.4%
O=C1NC(=O)N(c2ccccc2)C(=O)/C1=C/C=C/c1ccco1,u,14.6µM*,u,u,u,u
Cc1cc(NC(=O)CCl)no1,u,u,2.51µM*,u,u,u
CC1CCN(C(CC(=O)c2ccccc2)C(=O)c2ccccc2)CC1 (stereo not drawn),i,6.51µM*,x,i,3.66µM*,x
C/C(=N\Nc1ccccc1)c1c(O)[nH]c(=O)[nH]c1=O,i,20.6µM*,5.4%,u,u,-12.9%
CCCCCN1C(=O)c2cc(OC)ccc2[C@@]2(C(=O)OCC)Cc3cc(OC)ccc3[C@@H]12,23.1µM*,x,x,5.8µM*,x,x
COP(N)(=O)SC (stereo not drawn),x,x,-7.4%,x,x,-1.6%
CC(C)C(Br)C(=O)NC(N)=O (stereo not drawn),x,-2.7%,19.4%[10 µM],x,1.8%,-0.9%
CC(C)OCCCNC(=O)c1c(N)n(Cc2cccs2)c2nc3ccccc3nc12,u,3.66µM*,u,u,1.84µM*,15.8µM*
COC(=O)C12CCc3c(ccc4cc(OC)ccc34)C1=CC(=O)C2 (stereo not drawn),20.6µM*,14.4%,x,u,4.8%,x
CCN(CC)S(=O)(=O)c1cc(NC(=O)C(C)N2CC=C(c3ccccc3)CC2)ccc1C (stereo not drawn),16.4µM*,u,14.4%,20.6µM*,7.7%,u
O=C1NC(=O)N(Cc2ccco2)C(=O)/C1=C/C=C/c1ccco1,u,u,4.1%,u,18.4µM*,2.9%
CCOC(=O)[C@]12Cc3ccccc3[C@H]1N(C(C)C)C(=O)c1ccccc12,i,x,x,20.6µM*,x,x
SMILES,KB-V1 MDR tox,SW480 rereplic,RORg inh,KB-3-1 tox,MCF10A rerep,Gal4-VP16 FLuc
C[C@H]1CCC[C@@H](O)CCC/C=C/c2cc(O)cc(O)c2C(=O)O1,u,u,7.8%,i,10.3µM*,-3.3%
CCOC(=O)[C@]12Cc3cc(N(C)C)ccc3[C@H]1N(Cc1ccccc1)C(=O)c1ccccc12,u,-1.1%,x,u,15.1%,x
O=C(CN1CCCCC1)NNC(=O)c1cccc(Br)c1,i,-7.4%,-20.0%,i,-34.3%,-0.6%
O=[N+]([O-])c1ccccc1-c1ccccc1,x,x,10.0%,x,x,-21.2%
CCOC(=O)C(O)(c1ccc(N(CC)S(=O)(=O)c2ccc(C)cc2)cc1)C(F)(F)F (stereo not drawn),18.4µM*,u,u,i,u,-9.2%
ClC(Cl)Br,x,x,-2.2%,x,x,-6.4%
CC(C)NCC(O)c1ccc(N)c(C#N)c1 (stereo not drawn),x,-5.2%,3.8%,x,6.4%,2.0%
CN(CCc1ccc(Cl)c(Cl)c1)[C@H]1CCCC[C@H]1N1CCCC1,x,x,-26.2%,x,x,5.0%
COCCCn1c(=O)/c(=C/c2ccccc2OC(F)F)s/c1=C(\C#N)C(=O)NCCOC,u,8.1%,x,i,28.9%,x
CCCCn1c(=O)c(C(=O)NCc2ccco2)c(O)c2ccccc21,u,u,-11.6%,u,8.4%,3.7%
CCOC(=O)[C@]12Cc3cc(Cl)ccc3[C@H]1N(Cc1ccccc1)C(=O)c1ccccc12,23.1µM*!,1.9%[9.22 µM],x,u,-48.7%,x
C=C1C(C)C2C(Cc3ccccc3)NC(=O)C23C(OC(C)=O)C=CC(C)(O)CC(C)CC=CC3C1O (stereo not drawn),u,3.66µM*,x,u,u,x
O=C(Nc1cccc(C(F)(F)F)c1)OC1CN2CCC1CC2 (stereo not drawn),i,5.9%,11.7%,i,-0.5%,-0.3%
c1ccc2nc3ccccc3nc2c1,i,17.9%,21.0%,i,u,-3.1%
CC(C)CC(NS(=O)(=O)c1ccc2c(c1)oc(=O)n2C)C(=O)N1CC=C(c2ccccc2)CC1 (stereo not drawn),i,-4.8%,u,i,-6.3%,3.0%
C=CC[N+]1(C)CCC23c4c5ccc(O)c4O[C@H]2C(=O)CC[C@@]3(O)C1C5 (stereo partly drawn),x,10.4%,-0.5%,x,0.3%,-2.6%
CCC(=NCc1ccc(F)cc1)c1c(O)n(C)c(=O)n(C)c1=O,14.6µM*,-20.3%,24.4%,u,-2.3%,22.4µM*
